# Test results taken from PubChem BioAssay (EPA / NIEHS).
# Records with an inconclusive call do not appear. Calls of active or inactive are those of the source. Rule for the calls: active = hit-call score of the fitted dose curve at least 0.9, where 1 is the maximum; inconclusive = response in the unintended direction; inactive = score below 0.9.
# Assays:
# [1] = VALA_TUBHUV_Antagonist_TubuleLength: VALA Sciences human Umbilical Vein Endothelial Tubule Formation (TUBHUV) Antagonism Assay (AID 2284325)
# Method in brief: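 HUVEC–HDF co-culture (1:3) pre-grown 3 days with 10 ng/ml VEGF, then 3 days with compound plus VEGF. Fixed, nuclear and CD31 stained; total tubule length by imaging versus 0.1% DMSO; suramin 100 uM positive control.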
# [2] = VALA_MIGHUV1_ScratchOnly_CellCount: Viability Assessment in the VALA Sciences human Umbilical Vein Endothelial Cell Migration (MIGHUV) Assay, Scratch Wound Inhibited Recovery (AID 2284327)
# Method in brief: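 HUVEC scratched after 24 h culture, chemical added within 30 min at 6 concentrations in triplicate (0.1% DMSO vehicle). After 24 h recovery, fixed cells were counted by Hoechst nuclear imaging in the wound area.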
# [3] = VALA_TUBIPS_Antagonist_CellCount: Viability Assessment in the VALA Sciences human iPS-derived Endothelial Tubule Formation (TUBIPS) Antagonism Assay (AID 2284335)
# [4] = TAMU_PeakParms_SingleDonor1434_Asystole: Texas A&M University (TAMU) 1.5-hr Human Induced Pluripotent Stem Cell (iPSC)-derived Cardiomyocytes Calcium (Ca+2) Flux Assay for Cardiotoxicity: Asystole (quiescence of beating) (AID 2284328)
# Procedure: TAMU_PeakParms is a cell-based, multiplexed-readout assay that uses iPSC-derived cardiomyocytes with measurements taken at 1.5 hours after chemical dosing in a microplate: 384-well plate.TAMU_PeakParms_SingleDonor1434_Chronotopy is a phenotype derived from the peak.freq.avg parameter and uses an EC95 as its POD (95% decrease in beat rate, compared to controls). Peak.Freq.Avg measures the average peak frequency, in beats per second, using Fluorescence intensity as a functional reporter from Calcium (Ca+2) flux assay technology. There is no preprocessing performed on the data used to model this phenotype.Data from the assay component TAMU_PeakParms_SingleDonor1434_Asystole was analyzed into 1 assay endpoint. This assay endpoint, TAMU_PeakParms_SingleDonor1434_Asystole, was analyzed in the positive analysis fitting direction relative to DMSO as the negative control and baseline of activity. Using a type of functional reporter, loss-of-signal activity can be used to understand changes in the cardiac function. To generalize the intended target to other relatable targets, this assay endpoint is annotated to the cardiomyocyte function intended target family, where the subfamily is cessation of beating. […]
smiles,measurement,setting,value
O=[N+]([O-])c1cc(C(F)(F)F)c(Cl)c([N+](=O)[O-])c1Nc1ncc(C(F)(F)F)cc1Cl,outcome,[1],inactive
CN(C)[C@@H]1C(=O)C(C(N)=O)=C(O)[C@@]2(O)C(=O)C3=C(O)c4c(O)cccc4[C@@](C)(O)[C@H]3[C@H](O)[C@@H]12,outcome,[2],inactive
same,outcome,[3],inactive
CCOP(=S)(OCC)Oc1ccc([N+](=O)[O-])cc1,outcome,[4],inactive
C=C(C)[C@H]1Cc2c(ccc3c2O[C@@H]2COc4cc(OC)c(OC)cc4[C@@H]2C3=O)O1,AC50,[4],10 nM (active)
CC1=NNC(=O)N(/N=C/c2cccnc2)C1,outcome,[3],inactive
